# Values joined by “and” are separate entries in the source; they are usually repeats but may differ in a detail not shown here. Equal entries are not always repeated. Inconclusive results are not listed. A structure can be active in one record and inactive in another. Active and inactive are the calls of the source. Rule for the calls: active = hit-call score of the fitted dose curve at least 0.9, where 1 is the maximum; inconclusive = response in the unintended direction; inactive = score below 0.9.
# Experiments:
# [1] = target: Estrogen receptor beta (Homo sapiens) (UniProt Q92731); assay: ATG_hERb_XSP2: Attagene TRANS-FACTORIAL Multi-Species (XSP2) HepG2 Assay for human Estrogen Receptor (ERb) (AID 2283813);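 note: actives raise reporter mRNA above DMSO so AC50 reflects agonist induction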
# How it was run: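 Transient TRANS reporter system in HepG2: after 24 h of chemical, RNA is reverse-transcribed, reporter cDNA amplified, FAM-labelled and sized by capillary electrophoresis. Induction of the human ERb-Gal4 reporter is measured relative to DMSO.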
# [2] = target: GAL4 Transcription Factor (Internal Marker), GAL4 (gene 855828) (UniProt P04386); assay: ATG_GAL4_XSP2: Attagene TRANS-FACTORIAL Multi-Species (XSP2) HepG2 Assay for GAL4 Transcription Factor (Internal Marker) (AID 2283814);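 note: GAL4 reporter mRNA background control in MRTU transfected cells not a receptor target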
# How it was run: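 Background-control readout: gain-of-signal fitted against DMSO. After 24 h exposure of transfected HepG2 (MRTU, GAL4-UAS reporters; 3 nM 6-alpha-fluorotestosterone, 1.5 nM norgestrel present), transcripts quantified by RT-PCR and capillary electrophoresis fluorescence.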
# [3] = system: turtle Androgen Receptor (AR), gene 101947425; assay: ATG_trAR_XSP2: Attagene TRANS-FACTORIAL Multi-Species (XSP2) HepG2 Assay for turtle Androgen Receptor (AR) (AID 2283815);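 for AC50: reporter mRNA from a Gal4 chimera of turtle AR measured by RT-PCR; potency for gain of reporter signal meaning activation above DMSO baseline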
# How it was run: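 Reporter transcripts were quantified via RT-PCR and capillary electrophoresis and fitted upward against DMSO. Transiently transfected human HepG2 cells carrying NR-Gal4 chimeras were exposed 24 h, with 3 nM 6-alpha-fluorotestosterone plus 1.5 nM norgestrel added.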
# [4] = target: zebrafish Estrogen Receptor (ER1), esr1 (gene 259252) (UniProt P57717); assay: ATG_zfER1_XSP2: Attagene TRANS-FACTORIAL Multi-Species (XSP2) HepG2 Assay for zebrafish Estrogen Receptor (ER1) (AID 2283816)
# How it was run: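 After 24 h compound exposure, RNA from transfected HepG2 cells was reverse-transcribed and reporter transcripts resolved by capillary electrophoresis. The TRANS format reads exogenous zebrafish ER1-Gal4 chimera activity on GAL4-UAS elements; gain of signal against DMSO.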
# [5] = target: chicken Estrogen Receptor (ERa), ESR1 (gene 396099) (UniProt P06212); assay: ATG_chERa_XSP2: Attagene TRANS-FACTORIAL Multi-Species (XSP2) HepG2 Assay for chicken Estrogen Receptor (ERa) (AID 2283817);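 note: actives raise reporter signal above DMSO so AC50 reflects ER activation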
# How it was run: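 Exogenous chicken ERa-Gal4 chimera activity was assessed in transfected human liver HepG2 cells after 24 h of treatment. Induced reporter mRNA was quantified fluorescently by capillary electrophoresis, with DMSO as baseline.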
# [6] = system: zebrafish Estrogen Receptor (ER2a), gene 317734; assay: ATG_zfER2a_XSP2: Attagene TRANS-FACTORIAL Multi-Species (XSP2) HepG2 Assay for zebrafish Estrogen Receptor (ER2a) (AID 2283818);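 note: hits raise reporter mRNA so AC50 reflects activation of zebrafish ER2a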
# How it was run: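 Multiplexed trans-reporter readout: RT-PCR then capillary electrophoresis of reporter transcripts after 24 h compound treatment. Human HepG2 carries transfected zebrafish ER2a-Gal4 chimera; 3 nM 6-alpha-fluorotestosterone plus 1.5 nM norgestrel present. Induction scored against DMSO.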
# [7] = system: chicken Androgen Receptor (AR), gene 422165; assay: ATG_chAR_XSP2: Attagene TRANS-FACTORIAL Multi-Species (XSP2) HepG2 Assay for chicken Androgen Receptor (AR) (AID 2283819);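 note: hits raise reporter mRNA above DMSO so potency is for activation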
# How it was run: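 Readout is reporter mRNA induction via RT-PCR/capillary electrophoresis after 24 h chemical exposure, positive direction relative to DMSO. Transiently transfected HepG2 express chimeric chicken AR–GAL4; AR stimulated by 3 nM 6-alpha-fluorotestosterone and 1.5 nM norgestrel.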
# [8] = system: frog Estrogen Receptor (ER), gene 398734; assay: ATG_frER1_XSP2: Attagene TRANS-FACTORIAL Multi-Species (XSP2) HepG2 Assay for frog Estrogen Receptor (ER) (AID 2283821);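 note: hits raise reporter mRNA above DMSO baseline so potency means agonist or activator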
# How it was run: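 Gain-of-signal mRNA reporter assay, HepG2 human liver cells, 24 h dosing; transcripts read by fluorescent RT-PCR fragment analysis, DMSO as negative control.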
# [9] = ATG_M_19_XSP2: Attagene TRANS-FACTORIAL Multi-Species (XSP2) HepG2 Assay for M32 Transcription Factor (Internal Marker) (AID 2283822)
# How it was run: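 Internal background marker in a multi-species nuclear receptor TRANS panel: transfected HepG2 cells exposed 24 h, with 3 nM 6-alpha-fluorotestosterone and 1.5 nM norgestrel present. Readout is RT-PCR of reporter transcripts resolved by capillary electrophoresis, gain-of-signal versus DMSO.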
# [10] = system: zebrafish Estrogen Receptor (ER2b), gene 317733; assay: ATG_zfER2b_XSP2: Attagene TRANS-FACTORIAL Multi-Species (XSP2) HepG2 Assay for zebrafish Estrogen Receptor (ER2b) (AID 2283823);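 note: fitted upward as reporter gain over DMSO so potency reflects activation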
# How it was run: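 Cells used were HepG2, transiently transfected with chimeric nuclear receptor-Gal4 reporter units. After 24 h of chemical treatment, reporter transcripts were amplified by RT-PCR, labelled and sized by capillary electrophoresis, with induction analysed relative to DMSO.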
# [11] = system: frog Androgen Receptor (AR), gene 399456; assay: ATG_frAR_XSP2: Attagene TRANS-FACTORIAL Multi-Species (XSP2) HepG2 Assay for frog Androgen Receptor (AR) (AID 2283824);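 note: reporter mRNA from GAL4-UAS units driven by Xenopus AR-Gal4 chimera; actives raise reporter signal above DMSO so AC50 reflects agonist-like induction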
# How it was run: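 Reporter transcript induction, read by RT-PCR with fluorescent capillary electrophoresis, in human liver HepG2 cells carrying an exogenous Xenopus AR-Gal4 fusion and GAL4-driven reporters; chemical exposure 24 hours, activity scored upward against DMSO controls.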
# [12] = system: zebrafish Androgen Receptor (AR), gene 100005148; assay: ATG_zfAR_XSP2: Attagene TRANS-FACTORIAL Multi-Species (XSP2) HepG2 Assay for zebrafish Androgen Receptor (AR) (AID 2283825);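 note: hits raise reporter mRNA above DMSO so AC50 reflects agonist-type gain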
# How it was run: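 After 24 h compound exposure in medium with 3 nM 6-alpha-fluorotestosterone plus 1.5 nM norgestrel, HepG2 cells carrying zebrafish AR–GAL4 reporter constructs were assessed for reporter mRNA gain by RT-PCR and capillary electrophoresis.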
# [13] = system: frog Estrogen Receptor (ER2), gene 100174814; assay: ATG_frER2_XSP2: Attagene TRANS-FACTORIAL Multi-Species (XSP2) HepG2 Assay for frog Estrogen Receptor (ER2) (AID 2283828)
# How it was run: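 Induction of reporter mRNA, baseline set by DMSO, is the endpoint. The panel was run in transfected HepG2 cells over 24 h, with 3 nM 6-alpha-fluorotestosterone and 1.5 nM norgestrel present to stimulate androgen receptor.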
# [14] = target: Peroxisome proliferator-activated receptor gamma (Homo sapiens) (UniProt P37231); assay: ATG_hPPARg_XSP2: Attagene TRANS-FACTORIAL Multi-Species (XSP2) HepG2 Assay for human Peroxisome Proliferator-activated Receptor gamma (PPARg) (AID 2283829);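 note: actives raise reporter mRNA above DMSO so AC50 reflects PPARg activation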
# How it was run: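 After transfecting HepG2 with GAL4-UAS reporter constructs, cells are dosed for 24 h; total RNA is reverse-transcribed, PCR-amplified, FAM-labeled, HpaI-digested and resolved by capillary electrophoresis. Activity is measured as mRNA induction relative to DMSO.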
# [15] = target: mouse Peroxisome Proliferator-activated Receptor gamma (PPARg), Pparg (gene 19016) (UniProt P37238); assay: ATG_mPPARg_XSP2: Attagene TRANS-FACTORIAL Multi-Species (XSP2) HepG2 Assay for mouse Peroxisome Proliferator-activated Receptor gamma (PPARg) (AID 2283830);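 note: hits are gains in reporter mRNA above DMSO so AC50 marks activation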
# How it was run: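 Multiplexed TRANS reporter readout: after 24 h chemical exposure of transfected HepG2 cells (with 3 nM 6-alpha-fluorotestosterone, 1.5 nM norgestrel present), RNA reverse-transcribed, amplified, 6-FAM-labelled and resolved by capillary electrophoresis; mouse PPARg-Gal4 induction scored against DMSO.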
# [16] = target: Nuclear receptor subfamily 1 group I member 2 (Mus musculus) (UniProt O54915); assay: ATG_mPXR_XSP2: Attagene TRANS-FACTORIAL Multi-Species (XSP1) HepG2 Assay for mouse Pregnane X Receptor (PXR) (AID 2283831)
# How it was run: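 Reporter transcripts were quantified by RT-PCR, FAM primer extension, HpaI digestion and capillary electrophoresis after 24 h of chemical exposure in transiently transfected HepG2 cells carrying chimeric receptor-GAL4 constructs; DMSO served as baseline.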
# [17] = target: zebrafish Thyroid Hormone Receptor alpha (TRa), thraa (gene 30670) (UniProt Q98867); assay: ATG_zfTRa_XSP2: Attagene TRANS-FACTORIAL Multi-Species (XSP1) HepG2 Assay for zebrafish Thyroid Hormone Receptor alpha (TRa) (AID 2283832);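 note: actives raise zebrafish TRa-Gal4 reporter transcript above DMSO baseline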
# How it was run: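 Chimeric zebrafish TRa-Gal4 activity read in transfected human HepG2 as GAL4-UAS reporter transcripts, 24 h post-dose, via RT-PCR with labeled primer extension and capillary electrophoresis. Medium also carries 3 nM 6-alpha-fluorotestosterone and 1.5 nM norgestrel; DMSO baseline.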
# [18] = system: zebrafish Peroxisome Proliferator-activated Receptor gamma (PPARg), gene 557037; assay: ATG_zfPPARg_XSP2: Attagene TRANS-FACTORIAL Multi-Species (XSP2) HepG2 Assay for zebrafish Peroxisome Proliferator-activated Receptor gamma (PPARg) (AID 2283833);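 note: actives increase reporter signal over DMSO so AC50 reflects activation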
# How it was run: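 Multi-species TRANS format in HepG2, 24 h dosing; medium also contained 3 nM 6-alpha-fluorotestosterone and 1.5 nM norgestrel to stimulate androgen receptor. Zebrafish PPARg-GAL4 induced reporter mRNA was measured by RT-PCR/capillary electrophoresis.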
# [19] = system: turtle Thyroid Hormone Receptor, alpha (TRa), gene 101949057; assay: ATG_trTRa_XSP2: Attagene TRANS-FACTORIAL Multi-Species (XSP1) HepG2 Assay for turtle Thyroid Hormone Receptor, alpha (TRa) (AID 2283834);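 note: hits raise reporter mRNA over the DMSO baseline so AC50 marks activators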
# How it was run: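 Transfection of HepG2 with multiple reporter transcription units, then chemical dosing for 24 h. Total RNA was reverse-transcribed, reporter sequences PCR-amplified and FAM-labelled, then sized by capillary electrophoresis. DMSO served as baseline.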
# [20] = target: human Androgen Receptor (AR), AR (gene 367) (UniProt P10275); assay: ATG_hAR_XSP2: Attagene TRANS-FACTORIAL Multi-Species (XSP2) HepG2 Assay for human Androgen Receptor (AR) (AID 2283820)
# How it was run: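 Reporter transcripts were measured by RT-PCR and capillary electrophoresis 24 h post-dosing, with gain of signal fitted against DMSO. Transiently transfected HepG2 cells expressed chimeric NR-Gal4 on GAL4-UAS reporters, with AR stimulated by 3 nM 6-alpha-fluorotestosterone and 1.5 nM norgestrel.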
# Sequence of zebrafish Estrogen Receptor (ER1), esr1 (gene 259252) (P57717 whole entry, looked up, the tested form may be a part): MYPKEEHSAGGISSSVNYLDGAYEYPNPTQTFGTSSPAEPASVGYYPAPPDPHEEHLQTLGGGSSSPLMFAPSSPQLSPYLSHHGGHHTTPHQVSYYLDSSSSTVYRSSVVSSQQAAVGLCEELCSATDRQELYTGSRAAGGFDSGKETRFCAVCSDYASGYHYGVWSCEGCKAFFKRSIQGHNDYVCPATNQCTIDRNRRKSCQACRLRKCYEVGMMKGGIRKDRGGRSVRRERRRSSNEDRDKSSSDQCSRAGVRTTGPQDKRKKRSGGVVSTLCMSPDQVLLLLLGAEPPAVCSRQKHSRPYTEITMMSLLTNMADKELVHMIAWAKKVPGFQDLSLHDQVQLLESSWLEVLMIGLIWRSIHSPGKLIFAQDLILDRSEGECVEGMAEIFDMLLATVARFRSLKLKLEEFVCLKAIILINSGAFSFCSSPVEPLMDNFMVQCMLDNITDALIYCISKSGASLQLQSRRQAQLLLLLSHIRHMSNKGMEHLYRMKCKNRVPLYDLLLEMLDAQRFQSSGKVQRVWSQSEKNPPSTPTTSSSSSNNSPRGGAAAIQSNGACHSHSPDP
# Sequence of zebrafish Thyroid Hormone Receptor alpha (TRa), thraa (gene 30670) (Q98867 whole entry, looked up, the tested form may be a part): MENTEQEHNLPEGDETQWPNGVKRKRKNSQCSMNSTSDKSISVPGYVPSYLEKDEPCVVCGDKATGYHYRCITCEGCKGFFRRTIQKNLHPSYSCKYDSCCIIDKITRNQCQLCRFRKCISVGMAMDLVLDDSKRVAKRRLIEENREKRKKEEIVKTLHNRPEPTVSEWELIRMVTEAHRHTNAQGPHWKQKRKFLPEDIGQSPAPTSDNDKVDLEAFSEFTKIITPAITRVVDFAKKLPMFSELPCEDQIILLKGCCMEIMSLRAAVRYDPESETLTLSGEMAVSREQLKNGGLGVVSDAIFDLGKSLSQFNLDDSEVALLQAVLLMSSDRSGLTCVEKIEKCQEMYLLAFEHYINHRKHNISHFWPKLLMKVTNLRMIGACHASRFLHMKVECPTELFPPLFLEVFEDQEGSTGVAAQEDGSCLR
# Sequence of mouse Peroxisome Proliferator-activated Receptor gamma (PPARg), Pparg (gene 19016) (P37238 whole entry, looked up, the tested form may be a part): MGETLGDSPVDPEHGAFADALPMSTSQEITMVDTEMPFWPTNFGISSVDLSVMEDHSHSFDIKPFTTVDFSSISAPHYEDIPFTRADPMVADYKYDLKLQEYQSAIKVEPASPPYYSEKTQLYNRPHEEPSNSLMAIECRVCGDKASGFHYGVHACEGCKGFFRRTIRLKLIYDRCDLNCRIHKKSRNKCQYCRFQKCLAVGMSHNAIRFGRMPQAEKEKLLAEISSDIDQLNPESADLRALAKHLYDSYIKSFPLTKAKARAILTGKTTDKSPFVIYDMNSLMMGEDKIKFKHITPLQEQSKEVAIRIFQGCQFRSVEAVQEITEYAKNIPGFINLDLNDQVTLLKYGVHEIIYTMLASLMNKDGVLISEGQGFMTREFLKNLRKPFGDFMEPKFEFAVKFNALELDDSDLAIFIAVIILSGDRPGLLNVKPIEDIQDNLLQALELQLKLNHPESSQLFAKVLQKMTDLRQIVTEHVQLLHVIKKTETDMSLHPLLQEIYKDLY
# Sequence of Peroxisome proliferator-activated receptor gamma (Homo sapiens) (P37231 whole entry, looked up, the tested form may be a part): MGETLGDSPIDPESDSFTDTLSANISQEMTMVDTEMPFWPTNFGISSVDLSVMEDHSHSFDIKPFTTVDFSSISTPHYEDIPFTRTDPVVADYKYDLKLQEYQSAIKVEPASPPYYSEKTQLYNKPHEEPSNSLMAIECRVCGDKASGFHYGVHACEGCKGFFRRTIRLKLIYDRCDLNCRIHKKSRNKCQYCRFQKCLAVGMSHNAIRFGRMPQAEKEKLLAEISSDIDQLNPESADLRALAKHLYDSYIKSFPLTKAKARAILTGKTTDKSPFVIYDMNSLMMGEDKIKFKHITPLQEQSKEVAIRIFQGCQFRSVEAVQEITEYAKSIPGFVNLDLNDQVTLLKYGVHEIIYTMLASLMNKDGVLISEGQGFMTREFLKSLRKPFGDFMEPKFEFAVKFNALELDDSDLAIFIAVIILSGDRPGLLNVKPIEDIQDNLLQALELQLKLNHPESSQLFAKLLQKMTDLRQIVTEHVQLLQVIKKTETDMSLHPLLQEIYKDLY
# Sequence of Estrogen receptor beta (Homo sapiens) (Q92731 whole entry, looked up, the tested form may be a part): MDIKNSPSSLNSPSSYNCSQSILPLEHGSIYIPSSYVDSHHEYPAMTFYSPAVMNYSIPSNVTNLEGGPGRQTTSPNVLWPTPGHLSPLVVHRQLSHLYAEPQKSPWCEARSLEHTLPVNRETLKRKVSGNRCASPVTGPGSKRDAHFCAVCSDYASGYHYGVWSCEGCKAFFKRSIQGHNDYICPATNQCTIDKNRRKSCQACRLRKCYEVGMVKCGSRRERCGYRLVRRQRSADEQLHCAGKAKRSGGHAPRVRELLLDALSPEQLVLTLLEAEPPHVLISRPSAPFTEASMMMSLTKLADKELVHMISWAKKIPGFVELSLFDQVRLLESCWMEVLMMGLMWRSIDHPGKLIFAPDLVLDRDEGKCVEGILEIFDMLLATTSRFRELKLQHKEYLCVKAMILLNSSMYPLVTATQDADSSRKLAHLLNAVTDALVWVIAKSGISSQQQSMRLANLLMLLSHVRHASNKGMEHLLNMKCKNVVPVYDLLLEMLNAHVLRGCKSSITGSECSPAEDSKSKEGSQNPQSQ
# Sequence of GAL4 Transcription Factor (Internal Marker), GAL4 (gene 855828) (P04386 whole entry, looked up, the tested form may be a part): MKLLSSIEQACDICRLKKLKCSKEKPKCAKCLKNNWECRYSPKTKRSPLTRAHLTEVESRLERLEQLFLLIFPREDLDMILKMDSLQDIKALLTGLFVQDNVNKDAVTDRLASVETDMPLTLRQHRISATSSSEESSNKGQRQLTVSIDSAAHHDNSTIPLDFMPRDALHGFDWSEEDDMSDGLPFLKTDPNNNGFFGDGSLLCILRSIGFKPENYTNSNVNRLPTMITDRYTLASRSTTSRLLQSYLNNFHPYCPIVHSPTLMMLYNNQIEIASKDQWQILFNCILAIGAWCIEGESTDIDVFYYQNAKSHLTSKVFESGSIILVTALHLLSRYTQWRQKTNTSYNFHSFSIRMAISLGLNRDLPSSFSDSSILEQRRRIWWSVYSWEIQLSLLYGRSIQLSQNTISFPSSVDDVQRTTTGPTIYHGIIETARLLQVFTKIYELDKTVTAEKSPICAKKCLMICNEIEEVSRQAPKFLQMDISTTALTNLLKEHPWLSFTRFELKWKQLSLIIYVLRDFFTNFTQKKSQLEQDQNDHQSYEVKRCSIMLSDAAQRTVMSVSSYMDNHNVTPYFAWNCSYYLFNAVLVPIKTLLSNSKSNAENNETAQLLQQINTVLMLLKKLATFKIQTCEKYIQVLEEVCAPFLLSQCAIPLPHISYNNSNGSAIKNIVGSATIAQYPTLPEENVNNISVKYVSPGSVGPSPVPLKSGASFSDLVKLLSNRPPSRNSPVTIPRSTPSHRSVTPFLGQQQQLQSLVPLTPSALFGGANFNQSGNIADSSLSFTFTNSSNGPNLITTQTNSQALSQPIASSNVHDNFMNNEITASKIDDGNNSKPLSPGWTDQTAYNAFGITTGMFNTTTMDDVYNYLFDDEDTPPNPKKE
# Sequence of Nuclear receptor subfamily 1 group I member 2 (Mus musculus) (O54915 whole entry, looked up, the tested form may be a part): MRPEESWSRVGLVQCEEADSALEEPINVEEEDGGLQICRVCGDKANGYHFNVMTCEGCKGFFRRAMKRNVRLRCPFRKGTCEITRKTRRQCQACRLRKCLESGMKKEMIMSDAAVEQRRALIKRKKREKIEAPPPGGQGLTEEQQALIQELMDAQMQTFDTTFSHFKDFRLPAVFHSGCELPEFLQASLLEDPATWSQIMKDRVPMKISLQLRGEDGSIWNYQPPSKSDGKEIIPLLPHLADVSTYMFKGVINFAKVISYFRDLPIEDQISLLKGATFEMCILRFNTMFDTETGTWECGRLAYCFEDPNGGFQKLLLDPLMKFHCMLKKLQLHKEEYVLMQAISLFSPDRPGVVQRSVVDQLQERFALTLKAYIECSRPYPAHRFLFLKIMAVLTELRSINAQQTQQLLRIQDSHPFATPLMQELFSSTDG
# Sequence of chicken Estrogen Receptor (ERa), ESR1 (gene 396099) (P06212 whole entry, looked up, the tested form may be a part): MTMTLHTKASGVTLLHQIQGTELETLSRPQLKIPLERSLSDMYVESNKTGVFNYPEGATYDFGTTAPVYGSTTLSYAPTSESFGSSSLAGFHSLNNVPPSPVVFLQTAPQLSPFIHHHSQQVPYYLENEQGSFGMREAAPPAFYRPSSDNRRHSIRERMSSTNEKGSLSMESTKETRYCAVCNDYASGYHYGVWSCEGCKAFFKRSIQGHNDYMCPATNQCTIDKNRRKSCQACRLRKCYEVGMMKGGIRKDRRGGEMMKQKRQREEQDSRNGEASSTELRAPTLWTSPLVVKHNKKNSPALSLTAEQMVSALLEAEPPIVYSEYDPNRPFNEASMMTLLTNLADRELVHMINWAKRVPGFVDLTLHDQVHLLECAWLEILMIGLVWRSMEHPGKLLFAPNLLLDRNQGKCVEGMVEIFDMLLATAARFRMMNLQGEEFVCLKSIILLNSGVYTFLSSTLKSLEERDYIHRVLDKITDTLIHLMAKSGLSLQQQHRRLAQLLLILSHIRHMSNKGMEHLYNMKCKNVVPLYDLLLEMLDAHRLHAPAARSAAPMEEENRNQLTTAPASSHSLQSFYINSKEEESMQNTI
smiles,measurement,setting,value
O=C(Oc1ccccc1)c1ccc(O)cc1,AC50,[1],6.15 µM (active)
same,outcome,[1],inactive
same,outcome,[2],inactive
same,outcome,[3],inactive
same,AC50,[4],58.3 µM (active)
same,outcome,[4],inactive
same,AC50,[5],27.8 µM (active)
same,outcome,[5],inactive
same,AC50,[6],63.9 µM (active) and 27.7 µM (active)
same,outcome,[7],inactive
same,AC50,[8],27.2 µM (active)
same,outcome,[8],inactive
same,outcome,[9],inactive
same,AC50,[10],51.2 µM (active) and 4.93 µM (active)
same,outcome,[11],inactive
same,outcome,[12],inactive
same,AC50,[13],72.4 µM (active) and 4.8 µM (active)
same,AC50,[14],100 µM (active)
same,outcome,[14],inactive
same,AC50,[15],68.1 µM (active)
same,outcome,[15],inactive
same,AC50,[16],33.2 µM (active)
same,outcome,[17],inactive
same,outcome,[18],inactive
same,outcome,[19],inactive
O=c1cc(-c2ccccc2)oc2cc(O)cc(O)c12,AC50,[1],42.2 µM (active) and 2.03 µM (active)
same,AC50,[3],1.41 µM (active)
same,AC50,[4],6.38 µM (active)
same,outcome,[4],inactive
same,AC50,[5],7.18 µM (active) and 2.51 µM (active)
same,AC50,[6],6.82 µM (active) and 2.26 µM (active)
same,AC50,[7],1.51 µM (active)
same,outcome,[7],inactive
same,AC50,[20],23.8 µM (active)
same,outcome,[20],inactive
same,outcome,[8],inactive
same,AC50,[10],14.2 µM (active) and 5.28 µM (active)
same,AC50,[11],1.19 µM (active)
same,outcome,[11],inactive
same,AC50,[13],4.67 µM (active) and 2.26 µM (active)
same,AC50,[15],7.92 µM (active) and 1.57 µM (active)
same,AC50,[16],12.3 µM (active) and 25.9 µM (active)
same,outcome,[17],inactive
same,outcome,[18],inactive
same,outcome,[19],inactive
CCCCCCCCCCCCN,outcome,[2],inactive
same,outcome,[3],inactive
same,outcome,[4],inactive
same,AC50,[5],48.3 µM (active)
same,AC50,[6],46.7 µM (active)
same,outcome,[6],inactive
same,outcome,[7],inactive
same,outcome,[8],inactive
same,outcome,[9],inactive
same,outcome,[10],inactive
same,outcome,[11],inactive
same,AC50,[13],55.1 µM (active)
same,AC50,[14],30 µM (active) and 11.9 µM (active)
same,AC50,[15],46.2 µM (active) and 37.7 µM (active)
same,outcome,[16],inactive
same,outcome,[18],inactive
same,outcome,[19],inactive
CN(CCOc1ccc(CC2SC(=O)NC2=O)cc1)c1ccccn1 (stereo not drawn),outcome,[8],inactive
same,outcome,[13],inactive
same,outcome,[18],inactive
CN(C)C(=N)N=C(N)N,outcome,[2],inactive
same,outcome,[3],inactive
same,outcome,[6],inactive
same,outcome,[7],inactive
same,outcome,[9],inactive
same,outcome,[10],inactive
same,outcome,[12],inactive
same,outcome,[13],inactive
same,outcome,[14],inactive
same,outcome,[15],inactive
same,outcome,[17],inactive
same,outcome,[18],inactive
same,outcome,[19],inactive
